Assay results published in PMC7862700, “An all-to-all approach to the identification of sequence-specific readers for epigenetic DNA modifications on cytosine”.

Key:
Test in all cases: DAPPL (digital affinity profiling via proximity ligation, sequencing); 10 mM Tris-HCl pH 7.5, 50 mM NaCl, 1 mM DTT, 4% glycerol, room temperature, 30 min; GST-TFs on glutathione beads, 16-mer random dsDNA library, 0.1% formaldehyde crosslink after washing; high values mean tight binding
FLI1 = molecular target: T1, FLI1 (Homo sapiens, UniProt Q01543 1-452); conditions: protein: recombinant; tags: N-terminal GST; dsDNA, one strand shown
T1 sequence: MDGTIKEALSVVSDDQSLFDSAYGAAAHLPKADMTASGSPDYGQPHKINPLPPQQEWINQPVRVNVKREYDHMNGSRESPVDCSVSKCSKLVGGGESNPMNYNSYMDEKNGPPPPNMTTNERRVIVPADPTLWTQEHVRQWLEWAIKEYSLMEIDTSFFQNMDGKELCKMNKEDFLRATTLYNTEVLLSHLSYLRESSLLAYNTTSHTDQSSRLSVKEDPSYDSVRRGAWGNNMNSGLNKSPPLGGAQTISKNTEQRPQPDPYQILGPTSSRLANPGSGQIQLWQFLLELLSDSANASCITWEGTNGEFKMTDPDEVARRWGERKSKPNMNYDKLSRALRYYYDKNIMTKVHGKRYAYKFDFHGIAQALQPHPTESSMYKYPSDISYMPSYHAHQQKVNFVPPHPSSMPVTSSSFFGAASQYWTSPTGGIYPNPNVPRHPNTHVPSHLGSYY
Outline: (§1)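 Sequencing on an Illumina NextSeq500 followed washing, crosslinking with 0.1% formaldehyde, proximity ligation (BsaI/T4 ligase, 1 h, 37 °C) and PCR amplification of pools that had been incubated for 30 min at room temperature with 200 nmole of a random double-stranded 16-mer DNA library in Tris/NaCl/DTT/glycerol buffer. Each pool held DNA-barcoded human transcription factors, expressed in yeast as GST fusions and captured on glutathione beads, plus a tag-only sample. Binding signal is a hexamer's read frequency for a factor divided by its frequency in the tag-only sample.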

ELK1 = molecular target: T2, ELK1 (Homo sapiens, UniProt P19419 1-428); conditions: protein: recombinant; tags: N-terminal GST; dsDNA, one strand shown
T2 sequence: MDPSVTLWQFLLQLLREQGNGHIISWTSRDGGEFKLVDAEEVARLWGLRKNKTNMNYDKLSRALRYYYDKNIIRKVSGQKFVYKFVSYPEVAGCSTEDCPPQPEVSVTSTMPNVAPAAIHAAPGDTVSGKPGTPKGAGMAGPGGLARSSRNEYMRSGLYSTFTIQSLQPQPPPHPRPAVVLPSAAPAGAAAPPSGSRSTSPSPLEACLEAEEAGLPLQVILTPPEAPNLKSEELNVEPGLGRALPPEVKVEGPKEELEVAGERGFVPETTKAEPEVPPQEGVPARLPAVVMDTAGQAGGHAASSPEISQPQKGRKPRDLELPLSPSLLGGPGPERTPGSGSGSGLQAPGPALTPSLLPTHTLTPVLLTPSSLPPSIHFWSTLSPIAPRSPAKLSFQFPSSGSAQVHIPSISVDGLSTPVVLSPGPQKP
Outline: as §1

GABPA = molecular target: T3, GABPA (Homo sapiens, UniProt Q06546 1-454); conditions: protein: recombinant; tags: N-terminal GST; dsDNA, one strand shown
T3 sequence: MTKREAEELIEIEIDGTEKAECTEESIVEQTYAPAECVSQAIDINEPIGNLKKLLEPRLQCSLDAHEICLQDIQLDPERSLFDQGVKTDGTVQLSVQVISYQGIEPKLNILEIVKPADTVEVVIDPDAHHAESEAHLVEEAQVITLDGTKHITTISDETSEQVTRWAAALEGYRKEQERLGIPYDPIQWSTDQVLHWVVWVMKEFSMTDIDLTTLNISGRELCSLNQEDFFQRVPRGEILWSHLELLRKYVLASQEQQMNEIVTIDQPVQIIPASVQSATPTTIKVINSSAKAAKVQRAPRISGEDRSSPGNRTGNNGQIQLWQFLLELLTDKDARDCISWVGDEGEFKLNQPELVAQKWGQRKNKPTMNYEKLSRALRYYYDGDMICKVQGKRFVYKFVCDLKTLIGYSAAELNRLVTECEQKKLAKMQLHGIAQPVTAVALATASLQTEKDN
Outline: as §1

ERG = molecular target: T4, ERG (Homo sapiens, UniProt P11308 1-479); conditions: protein: recombinant; tags: N-terminal GST; dsDNA, one strand shown
T4 sequence: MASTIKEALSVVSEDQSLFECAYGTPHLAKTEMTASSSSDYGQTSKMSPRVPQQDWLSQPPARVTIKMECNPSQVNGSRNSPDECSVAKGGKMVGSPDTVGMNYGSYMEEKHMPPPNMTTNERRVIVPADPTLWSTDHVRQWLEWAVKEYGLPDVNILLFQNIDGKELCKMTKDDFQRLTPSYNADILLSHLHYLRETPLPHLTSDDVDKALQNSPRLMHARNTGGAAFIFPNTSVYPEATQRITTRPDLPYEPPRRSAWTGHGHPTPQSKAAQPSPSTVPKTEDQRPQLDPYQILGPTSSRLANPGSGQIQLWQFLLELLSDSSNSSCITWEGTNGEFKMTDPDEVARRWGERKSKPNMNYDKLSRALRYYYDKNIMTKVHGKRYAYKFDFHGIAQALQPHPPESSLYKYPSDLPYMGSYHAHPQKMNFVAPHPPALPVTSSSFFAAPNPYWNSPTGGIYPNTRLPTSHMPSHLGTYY
Outline: as §1

ELF1 = ELF1 (Homo sapiens, UniProt P32519 1-619); conditions: protein: recombinant; tags: N-terminal GST; dsDNA, one strand shown
Sequence of ELF1 (P32519 whole entry): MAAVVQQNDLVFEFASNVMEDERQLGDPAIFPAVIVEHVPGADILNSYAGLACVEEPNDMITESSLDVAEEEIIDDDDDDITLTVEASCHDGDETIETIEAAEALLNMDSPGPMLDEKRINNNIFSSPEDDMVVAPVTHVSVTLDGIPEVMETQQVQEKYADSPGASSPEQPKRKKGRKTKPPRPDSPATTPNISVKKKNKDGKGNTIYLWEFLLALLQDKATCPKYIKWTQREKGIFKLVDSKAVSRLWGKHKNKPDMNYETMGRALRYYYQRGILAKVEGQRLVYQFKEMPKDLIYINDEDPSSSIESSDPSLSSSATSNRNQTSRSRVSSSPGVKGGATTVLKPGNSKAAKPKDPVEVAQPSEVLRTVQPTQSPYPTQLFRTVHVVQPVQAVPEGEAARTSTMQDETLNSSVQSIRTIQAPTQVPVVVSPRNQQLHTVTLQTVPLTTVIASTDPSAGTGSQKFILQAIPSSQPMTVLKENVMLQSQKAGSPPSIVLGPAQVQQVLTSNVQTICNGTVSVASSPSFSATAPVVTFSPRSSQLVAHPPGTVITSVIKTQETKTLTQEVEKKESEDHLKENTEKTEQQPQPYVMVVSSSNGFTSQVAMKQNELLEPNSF
Outline: as §1

EHF = molecular target: T5, EHF (Homo sapiens, UniProt Q9NZC4 1-300); conditions: protein: recombinant; tags: N-terminal GST; dsDNA, one strand shown
T5 sequence: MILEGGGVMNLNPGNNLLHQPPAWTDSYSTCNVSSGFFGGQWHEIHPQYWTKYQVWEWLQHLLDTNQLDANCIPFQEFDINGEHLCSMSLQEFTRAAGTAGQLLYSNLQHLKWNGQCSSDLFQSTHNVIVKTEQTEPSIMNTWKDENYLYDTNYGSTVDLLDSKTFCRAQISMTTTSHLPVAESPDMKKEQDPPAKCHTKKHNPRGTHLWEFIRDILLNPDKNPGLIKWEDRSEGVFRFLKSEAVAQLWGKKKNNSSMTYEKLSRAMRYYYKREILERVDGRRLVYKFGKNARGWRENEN
Outline: as §1

SPI1 = SPI1 (Homo sapiens, UniProt P17947 1-270); conditions: protein: recombinant; tags: N-terminal GST; dsDNA, one strand shown
Outline: as §1

SPIB = SPIB (Homo sapiens, UniProt Q01892 1-262); conditions: protein: recombinant; tags: N-terminal GST; dsDNA, one strand shown
Sequence of SPIB (Q01892 whole entry): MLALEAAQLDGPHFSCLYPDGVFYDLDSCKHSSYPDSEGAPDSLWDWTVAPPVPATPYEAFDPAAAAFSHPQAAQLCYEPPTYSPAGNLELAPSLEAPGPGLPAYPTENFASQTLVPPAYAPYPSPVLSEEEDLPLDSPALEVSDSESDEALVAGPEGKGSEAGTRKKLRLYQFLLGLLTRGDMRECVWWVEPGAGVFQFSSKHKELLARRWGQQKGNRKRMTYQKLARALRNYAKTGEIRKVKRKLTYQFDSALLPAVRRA
Outline: as §1

ELK3 = molecular target: T6, ELK3 (Homo sapiens, UniProt P41970 1-407); conditions: protein: recombinant; tags: N-terminal GST; dsDNA, one strand shown
T6 sequence: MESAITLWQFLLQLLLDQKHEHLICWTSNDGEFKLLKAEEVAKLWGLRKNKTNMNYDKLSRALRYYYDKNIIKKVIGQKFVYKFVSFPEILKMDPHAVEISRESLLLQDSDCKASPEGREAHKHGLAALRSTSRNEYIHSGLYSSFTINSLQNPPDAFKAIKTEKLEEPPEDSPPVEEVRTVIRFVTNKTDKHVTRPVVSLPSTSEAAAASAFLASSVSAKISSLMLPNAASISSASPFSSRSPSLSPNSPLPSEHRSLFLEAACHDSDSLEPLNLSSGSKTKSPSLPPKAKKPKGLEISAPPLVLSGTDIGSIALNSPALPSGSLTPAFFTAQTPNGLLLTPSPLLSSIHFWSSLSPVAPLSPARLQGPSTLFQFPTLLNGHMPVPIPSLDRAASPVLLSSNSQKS
Outline: as §1

FEV = molecular target: T7, FEV (Homo sapiens, UniProt Q99581 1-238); conditions: protein: recombinant; tags: N-terminal GST; dsDNA, one strand shown
T7 sequence: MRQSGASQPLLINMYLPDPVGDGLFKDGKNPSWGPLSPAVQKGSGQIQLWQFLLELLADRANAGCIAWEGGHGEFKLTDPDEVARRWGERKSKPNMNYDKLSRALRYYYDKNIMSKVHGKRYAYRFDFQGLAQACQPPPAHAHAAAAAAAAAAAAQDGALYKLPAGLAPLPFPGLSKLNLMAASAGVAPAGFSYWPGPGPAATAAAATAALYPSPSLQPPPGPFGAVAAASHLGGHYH
Outline: as §1

ETV5 = ETV5 (Homo sapiens, UniProt P41161 1-510); conditions: protein: recombinant; tags: N-terminal GST; dsDNA, one strand shown
Sequence of ETV5 (P41161 whole entry): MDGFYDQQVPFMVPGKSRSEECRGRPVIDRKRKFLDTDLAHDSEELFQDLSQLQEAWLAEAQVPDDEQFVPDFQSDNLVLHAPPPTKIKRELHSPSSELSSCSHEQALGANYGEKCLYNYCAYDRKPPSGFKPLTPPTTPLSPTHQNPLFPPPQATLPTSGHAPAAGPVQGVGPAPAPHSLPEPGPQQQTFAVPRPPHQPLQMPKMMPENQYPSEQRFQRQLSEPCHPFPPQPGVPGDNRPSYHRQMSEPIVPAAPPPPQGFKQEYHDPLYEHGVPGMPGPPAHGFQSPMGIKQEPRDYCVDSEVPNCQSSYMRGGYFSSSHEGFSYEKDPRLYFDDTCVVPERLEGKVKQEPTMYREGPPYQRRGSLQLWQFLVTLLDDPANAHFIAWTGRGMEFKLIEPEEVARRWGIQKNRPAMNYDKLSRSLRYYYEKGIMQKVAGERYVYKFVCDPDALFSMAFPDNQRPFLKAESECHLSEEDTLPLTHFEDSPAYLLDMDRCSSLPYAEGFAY
Outline: as §1

HSF1 = HSF1 (Homo sapiens, UniProt Q00613 1-529); conditions: protein: recombinant; tags: N-terminal GST; chain copies: 3; dsDNA, one strand shown
Sequence of HSF1 (Q00613 whole entry): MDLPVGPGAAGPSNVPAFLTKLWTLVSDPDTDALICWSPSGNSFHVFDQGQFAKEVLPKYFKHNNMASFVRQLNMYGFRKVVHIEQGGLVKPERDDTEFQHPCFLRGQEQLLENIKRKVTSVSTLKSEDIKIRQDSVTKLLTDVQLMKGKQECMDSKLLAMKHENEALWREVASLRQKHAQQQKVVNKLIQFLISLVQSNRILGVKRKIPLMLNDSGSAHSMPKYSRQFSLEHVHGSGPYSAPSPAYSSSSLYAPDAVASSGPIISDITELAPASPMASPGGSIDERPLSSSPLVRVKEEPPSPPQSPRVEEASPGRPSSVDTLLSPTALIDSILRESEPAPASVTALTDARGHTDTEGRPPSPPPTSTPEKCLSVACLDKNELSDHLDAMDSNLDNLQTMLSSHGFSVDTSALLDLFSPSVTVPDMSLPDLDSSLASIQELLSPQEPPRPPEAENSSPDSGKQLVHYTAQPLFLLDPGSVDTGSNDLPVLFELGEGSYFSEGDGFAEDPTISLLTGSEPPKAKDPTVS
Outline: as §1

SPIC = molecular target: T8, SPIC (Homo sapiens, UniProt Q8N5J4 1-248); conditions: protein: recombinant; tags: N-terminal GST; dsDNA, one strand shown
T8 sequence: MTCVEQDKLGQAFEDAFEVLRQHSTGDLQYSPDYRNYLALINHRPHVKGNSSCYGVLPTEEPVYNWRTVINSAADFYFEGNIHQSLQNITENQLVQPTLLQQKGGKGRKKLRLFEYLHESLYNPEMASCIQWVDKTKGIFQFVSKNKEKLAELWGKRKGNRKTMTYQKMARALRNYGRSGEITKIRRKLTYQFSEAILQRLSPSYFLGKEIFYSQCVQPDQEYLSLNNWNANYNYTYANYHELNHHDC
Outline: as §1

ELF4 = ELF4 (Homo sapiens, UniProt Q99607 1-663); conditions: protein: recombinant; tags: N-terminal GST; dsDNA, one strand shown
Sequence of ELF4 (Q99607 whole entry): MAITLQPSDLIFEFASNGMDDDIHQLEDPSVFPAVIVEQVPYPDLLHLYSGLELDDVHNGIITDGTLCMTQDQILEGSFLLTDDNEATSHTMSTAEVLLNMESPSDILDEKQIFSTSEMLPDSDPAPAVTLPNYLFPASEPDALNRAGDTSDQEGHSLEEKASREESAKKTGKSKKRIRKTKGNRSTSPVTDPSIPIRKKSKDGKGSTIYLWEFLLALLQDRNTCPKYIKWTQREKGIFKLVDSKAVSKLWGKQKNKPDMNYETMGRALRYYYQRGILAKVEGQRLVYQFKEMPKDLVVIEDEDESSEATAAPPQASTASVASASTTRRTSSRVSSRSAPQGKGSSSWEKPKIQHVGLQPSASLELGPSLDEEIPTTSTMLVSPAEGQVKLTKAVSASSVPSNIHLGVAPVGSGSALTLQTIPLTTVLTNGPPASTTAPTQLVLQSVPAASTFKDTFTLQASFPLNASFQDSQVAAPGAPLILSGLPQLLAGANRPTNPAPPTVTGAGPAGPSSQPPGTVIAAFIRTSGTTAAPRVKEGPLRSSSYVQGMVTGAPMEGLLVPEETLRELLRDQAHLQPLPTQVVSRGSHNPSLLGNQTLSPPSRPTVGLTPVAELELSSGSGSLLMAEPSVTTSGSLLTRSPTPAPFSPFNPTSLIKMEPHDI
Outline: as §1

ELK4 = molecular target: T9, ELK4 (Homo sapiens, UniProt P28324-2 1-405); conditions: protein: recombinant; tags: N-terminal GST; dsDNA, one strand shown
T9 sequence: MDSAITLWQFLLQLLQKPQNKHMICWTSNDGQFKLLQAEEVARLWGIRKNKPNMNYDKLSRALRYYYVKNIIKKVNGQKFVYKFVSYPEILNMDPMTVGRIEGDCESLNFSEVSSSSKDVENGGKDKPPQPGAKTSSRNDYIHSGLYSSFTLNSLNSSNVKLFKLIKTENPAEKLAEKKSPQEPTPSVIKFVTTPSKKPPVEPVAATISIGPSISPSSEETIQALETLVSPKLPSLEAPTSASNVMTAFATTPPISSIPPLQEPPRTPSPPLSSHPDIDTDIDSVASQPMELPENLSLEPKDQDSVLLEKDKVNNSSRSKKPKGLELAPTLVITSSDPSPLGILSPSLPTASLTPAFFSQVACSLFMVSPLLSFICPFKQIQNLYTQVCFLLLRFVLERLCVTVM
Outline: as §1

ETV2 = molecular target: T10, ETV2 (Homo sapiens, UniProt O00321 1-342); conditions: protein: recombinant; tags: N-terminal GST; dsDNA, one strand shown
T10 sequence: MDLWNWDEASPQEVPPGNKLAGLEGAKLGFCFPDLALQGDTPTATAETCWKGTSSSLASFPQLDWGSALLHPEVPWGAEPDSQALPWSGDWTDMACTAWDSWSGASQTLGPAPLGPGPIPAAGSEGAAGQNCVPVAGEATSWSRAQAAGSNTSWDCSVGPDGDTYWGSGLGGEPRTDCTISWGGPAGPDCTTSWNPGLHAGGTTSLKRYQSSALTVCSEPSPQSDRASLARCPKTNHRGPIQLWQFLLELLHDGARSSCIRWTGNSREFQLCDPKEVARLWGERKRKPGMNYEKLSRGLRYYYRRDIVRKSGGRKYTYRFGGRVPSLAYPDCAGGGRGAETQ
Outline: as §1

ELF3 = molecular target: T11, ELF3 (Homo sapiens, UniProt P78545 1-371); conditions: protein: recombinant; tags: N-terminal GST; dsDNA, one strand shown
T11 sequence: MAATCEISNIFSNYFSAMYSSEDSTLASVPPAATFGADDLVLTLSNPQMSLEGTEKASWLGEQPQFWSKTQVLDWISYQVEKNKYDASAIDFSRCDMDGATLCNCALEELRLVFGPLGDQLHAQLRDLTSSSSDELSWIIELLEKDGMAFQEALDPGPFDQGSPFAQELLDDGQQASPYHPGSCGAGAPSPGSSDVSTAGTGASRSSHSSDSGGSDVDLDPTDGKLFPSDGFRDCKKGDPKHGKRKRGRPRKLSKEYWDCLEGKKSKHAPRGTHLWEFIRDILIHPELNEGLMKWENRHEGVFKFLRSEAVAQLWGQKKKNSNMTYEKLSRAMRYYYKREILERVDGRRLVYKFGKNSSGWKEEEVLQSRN
Outline: as §1

CRX = CRX (Homo sapiens, UniProt O43186 1-299); conditions: protein: recombinant; tags: N-terminal GST; dsDNA, one strand shown
Sequence of CRX (O43186 whole entry): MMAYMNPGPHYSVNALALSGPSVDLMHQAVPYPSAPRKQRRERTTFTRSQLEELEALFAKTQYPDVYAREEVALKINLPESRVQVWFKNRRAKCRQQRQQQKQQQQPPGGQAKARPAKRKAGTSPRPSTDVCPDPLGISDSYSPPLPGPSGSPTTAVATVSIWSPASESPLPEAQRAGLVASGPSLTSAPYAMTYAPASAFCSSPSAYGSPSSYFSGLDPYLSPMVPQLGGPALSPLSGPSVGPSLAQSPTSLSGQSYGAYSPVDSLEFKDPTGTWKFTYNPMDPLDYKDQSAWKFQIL
Outline: as §1

ETV1 = ETV1 (Homo sapiens, UniProt P50549 1-477); conditions: protein: recombinant; tags: N-terminal GST; dsDNA, one strand shown
Sequence of ETV1 (P50549 whole entry): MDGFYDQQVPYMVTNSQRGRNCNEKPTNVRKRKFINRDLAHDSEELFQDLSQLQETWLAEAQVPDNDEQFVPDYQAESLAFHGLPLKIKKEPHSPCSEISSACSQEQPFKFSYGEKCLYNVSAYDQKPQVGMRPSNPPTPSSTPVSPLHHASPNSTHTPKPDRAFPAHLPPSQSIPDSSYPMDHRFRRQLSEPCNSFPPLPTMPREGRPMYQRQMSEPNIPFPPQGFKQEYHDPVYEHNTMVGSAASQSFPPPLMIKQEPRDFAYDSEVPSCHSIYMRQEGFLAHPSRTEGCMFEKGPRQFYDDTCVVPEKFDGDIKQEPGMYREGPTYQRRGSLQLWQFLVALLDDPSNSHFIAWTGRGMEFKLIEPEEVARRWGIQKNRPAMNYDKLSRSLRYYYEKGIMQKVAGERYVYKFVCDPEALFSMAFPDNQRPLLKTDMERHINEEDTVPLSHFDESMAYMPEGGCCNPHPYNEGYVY
Outline: as §1

Sequence: ACCAAT
- binding signal (FLI1): 1.35 fold enrichment (6-mer frequency, TF over GST control)
- binding signal (ELK1): 1.34 fold enrichment (6-mer frequency, TF over GST control)
- binding signal (GABPA): 1.4 fold enrichment (6-mer frequency, TF over GST control)
- binding signal (ERG): 1.29 fold enrichment (6-mer frequency, TF over GST control)
- binding signal (ELF1): 1.34 fold enrichment (6-mer frequency, TF over GST control)
- binding signal (EHF): 1.28 fold enrichment (6-mer frequency, TF over GST control)
- binding signal (SPI1): 1.3 fold enrichment (6-mer frequency, TF over GST control)
- binding signal (SPIB): 1.35 fold enrichment (6-mer frequency, TF over GST control)
- binding signal (ELK3): 1.34 fold enrichment (6-mer frequency, TF over GST control)
- binding signal (FEV): 1.25 fold enrichment (6-mer frequency, TF over GST control)
- binding signal (ETV5): 1.24 fold enrichment (6-mer frequency, TF over GST control)
- binding signal (HSF1): 1.16 fold enrichment (6-mer frequency, TF over GST control)
- binding signal (SPIC): 1.31 fold enrichment (6-mer frequency, TF over GST control)
- binding signal (ELF4): 1.38 fold enrichment (6-mer frequency, TF over GST control)
- binding signal (ELK4): 1.35 fold enrichment (6-mer frequency, TF over GST control)
- binding signal (ETV2): 1.13 fold enrichment (6-mer frequency, TF over GST control)
- binding signal (ELF3): 1.28 fold enrichment (6-mer frequency, TF over GST control)
- binding signal (CRX): 1.16 fold enrichment (6-mer frequency, TF over GST control)
- binding signal (ETV1): 1.3 fold enrichment (6-mer frequency, TF over GST control)
